Results reported in PubChem BioAssay.
The source made the active and inactive calls.

Experiments:
[1] = anti-His antibody binders, primary screen, artefact control for SMM control protein annotation, biochemical, small-molecule microarray, 635 nm fluorescence (AID 1128); settings: anti-His Alexa647 antibody binding, higher = more signal;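 note: score merges feature fluorescence with signal-to-noise for each printed compound spot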
[2] = test system: Human papillomavirus type 1a E7 protein (residues 1-88); assay: HPV1a E7 small-molecule binders, primary screen, biochemical, small-molecule microarray, residues 1-88, 635 nm (AID 1129); settings: small-molecule microarray binding, fluorescence 635 nm; higher = more signal
[3] = molecular target: Focal adhesion kinase 1 (Homo sapiens) (UniProt Q05397); assay: small-molecule microarray binders of FAK, primary screen, biochemical, 635/667 nm fluorescence, BSA, DTT (AID 1130); settings: PTK2 binding, 635 nm fluorescence, higher = more signal;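 note: composite of spot emission at 667 nm and signal to noise over triplicate slides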
[4] = test system: Fibrinogen (Alexa647-labelled); assay: fibrinogen binders on compound microarrays, profiling panel, artefact control for SMM control-protein annotation, biochemical, small-molecule microarray, 635/667 nm fluorescence (AID 1131); settings: fibrinogen-A647 binding fluorescence, higher = more signal;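 note: z-score merges 667 nm fluorescence with per-spot signal-to-noise over triplicate slides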
[5] = molecular target: Follistatin (Homo sapiens) (UniProt P19883); assay: follistatin binders on small-molecule microarrays, primary screen, biochemical, small-molecule microarray, 635/667 nm fluorescence (AID 1132); settings: FST binding, 635 nm fluorescence, higher = more signal
[6] = molecular target: Fibroblast growth factor 2 (Homo sapiens) (UniProt P09038); assay: FGF2 binders on small-molecule microarrays, primary screen, biochemical, small-molecule microarray, 635/667 nm fluorescence (AID 1133); settings: small-molecule microarray binding, FGF2, fluorescence 635/667; higher = more signal
[7] = mitochondrial membrane potential change in A549 cells, profiling panel, cell-based, JC-1 fluorescence, basal, 24 h, 100 nL (AID 1138); settings: higher = more signal;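 note: A549 lung adenocarcinoma cells under basal conditions with no added stimulus; test concentration not given here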
Lefty1 = Lefty1 binders on small-molecule microarrays, primary screen, biochemical, small-molecule microarray, 635/667 nm fluorescence (AID 1139); settings: small-molecule microarray binding, fluorescence 635/667; higher = more signal
[8] = test system: wheat germ agglutinin (Triticum aestivum), Alexa647-labelled; assay: wheat germ agglutinin binders on compound microarrays, profiling panel, artefact control for SMM control-protein annotation, biochemical, small-molecule microarray, 635/667 nm fluorescence (AID 1140); settings: WGA-A647 binding, 635 nm fluorescence, higher = more signal;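 note: score merges 667 nm feature emission with signal to noise over triplicate slides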
[9] = molecular target: Luciferin 4-monooxygenase (Photinus pyralis) (UniProt P08659); assay: firefly luciferase enzyme inhibitors, primary screen, biochemical, luminescence, purified enzyme, 2006 set (AID 1141); settings: SteadyGlo luminescence, 30 min, higher = more signal, called active from +8 up or from −8 down;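 note: cell-free assay with purified firefly luciferase at 100 ng per well in PBS; test concentration not given here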
Chain of Luciferin 4-monooxygenase (Photinus pyralis) (P08659 whole entry, looked up): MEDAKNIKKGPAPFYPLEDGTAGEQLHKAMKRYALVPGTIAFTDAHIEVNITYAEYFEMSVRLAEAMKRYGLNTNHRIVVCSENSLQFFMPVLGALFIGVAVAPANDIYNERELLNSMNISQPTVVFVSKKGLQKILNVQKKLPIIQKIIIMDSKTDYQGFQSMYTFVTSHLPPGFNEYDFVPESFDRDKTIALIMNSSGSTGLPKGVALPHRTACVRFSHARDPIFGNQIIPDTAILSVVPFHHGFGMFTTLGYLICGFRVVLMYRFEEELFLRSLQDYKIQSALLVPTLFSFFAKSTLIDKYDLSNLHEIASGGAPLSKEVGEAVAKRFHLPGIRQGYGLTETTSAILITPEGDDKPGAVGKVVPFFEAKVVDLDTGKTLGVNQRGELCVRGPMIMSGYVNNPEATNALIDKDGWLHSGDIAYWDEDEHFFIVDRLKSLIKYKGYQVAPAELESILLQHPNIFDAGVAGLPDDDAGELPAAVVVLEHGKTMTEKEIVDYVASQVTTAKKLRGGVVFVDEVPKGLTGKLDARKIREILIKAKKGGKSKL

Chain of Follistatin (Homo sapiens) (P19883 whole entry, looked up): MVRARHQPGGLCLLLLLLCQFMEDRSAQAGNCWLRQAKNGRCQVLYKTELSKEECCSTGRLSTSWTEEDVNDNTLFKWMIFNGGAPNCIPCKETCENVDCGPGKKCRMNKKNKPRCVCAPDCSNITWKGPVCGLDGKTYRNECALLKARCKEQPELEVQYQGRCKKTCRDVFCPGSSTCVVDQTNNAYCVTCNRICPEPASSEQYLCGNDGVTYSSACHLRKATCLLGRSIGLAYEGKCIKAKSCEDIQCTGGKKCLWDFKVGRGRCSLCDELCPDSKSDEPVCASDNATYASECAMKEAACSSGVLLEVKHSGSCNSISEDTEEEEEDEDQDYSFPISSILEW
Chain of Focal adhesion kinase 1 (Homo sapiens) (Q05397 whole entry, looked up): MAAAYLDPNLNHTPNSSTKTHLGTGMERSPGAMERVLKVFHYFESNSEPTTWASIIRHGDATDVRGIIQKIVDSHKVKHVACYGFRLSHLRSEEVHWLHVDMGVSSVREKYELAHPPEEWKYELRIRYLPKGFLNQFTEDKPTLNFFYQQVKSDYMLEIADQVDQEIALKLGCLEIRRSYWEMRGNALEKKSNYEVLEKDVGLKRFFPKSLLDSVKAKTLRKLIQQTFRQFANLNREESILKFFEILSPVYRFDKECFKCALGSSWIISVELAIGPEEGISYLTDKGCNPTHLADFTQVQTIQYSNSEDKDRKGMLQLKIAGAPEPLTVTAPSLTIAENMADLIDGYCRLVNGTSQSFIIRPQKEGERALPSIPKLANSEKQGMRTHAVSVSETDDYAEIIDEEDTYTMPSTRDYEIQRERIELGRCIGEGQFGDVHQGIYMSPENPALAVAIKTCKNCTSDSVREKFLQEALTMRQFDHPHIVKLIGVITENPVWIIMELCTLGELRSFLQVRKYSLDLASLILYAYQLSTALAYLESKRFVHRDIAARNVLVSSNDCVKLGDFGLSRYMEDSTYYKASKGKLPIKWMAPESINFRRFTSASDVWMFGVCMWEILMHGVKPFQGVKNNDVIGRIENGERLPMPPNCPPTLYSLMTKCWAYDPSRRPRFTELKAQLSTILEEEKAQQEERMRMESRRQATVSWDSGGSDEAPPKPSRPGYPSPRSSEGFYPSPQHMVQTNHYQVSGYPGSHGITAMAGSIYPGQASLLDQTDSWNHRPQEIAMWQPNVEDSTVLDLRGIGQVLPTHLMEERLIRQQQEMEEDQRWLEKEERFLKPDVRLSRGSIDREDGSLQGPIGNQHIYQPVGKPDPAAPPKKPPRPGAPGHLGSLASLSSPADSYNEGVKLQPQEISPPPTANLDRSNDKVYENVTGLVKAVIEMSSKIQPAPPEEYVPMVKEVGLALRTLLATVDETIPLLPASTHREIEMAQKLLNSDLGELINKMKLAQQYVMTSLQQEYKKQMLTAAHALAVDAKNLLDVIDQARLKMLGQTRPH
Chain of Fibroblast growth factor 2 (Homo sapiens) (P09038 whole entry, looked up): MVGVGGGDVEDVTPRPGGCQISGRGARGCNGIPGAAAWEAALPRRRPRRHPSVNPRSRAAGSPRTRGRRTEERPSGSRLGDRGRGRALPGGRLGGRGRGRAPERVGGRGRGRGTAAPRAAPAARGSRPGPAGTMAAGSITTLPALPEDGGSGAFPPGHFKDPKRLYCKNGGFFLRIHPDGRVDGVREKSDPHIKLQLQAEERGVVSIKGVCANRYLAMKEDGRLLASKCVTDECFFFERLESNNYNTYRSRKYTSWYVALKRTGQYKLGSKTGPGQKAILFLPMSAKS

Compound	composite z-score [1]	composite z-score [2]	composite z-score [3]	composite z-score [4]	composite z-score [5]	composite z-score [6]	z-score [7]	composite z-score (Lefty1)	composite z-score [8]	z-score [9]
C=CC(COC(C)=O)NS(=O)(=O)c1ccc(Br)cc1 (stereo not given)	0.192	0.971	-0.271	0.596	0.902	0.608	0.499	0.673	0.0285	-0.481 (inactive)
CC(C)C[C@@H]1NC(=O)[C@H]2C[C@@H](C(=O)NCCCCCCNC(=O)CS)[C@@H](c3cccc(OCCO)c3)N2C1=O	1.19	1.21	0.236	0.855	1.43	1.64	1	1.57	0.96	-1.05 (inactive)
C=CCNC(=O)[C@@H]1[C@H]2C(=O)O[C@H](c3ccccc3)[C@H](c3ccccc3)N2[C@H](c2ccccc2OCCO)[C@@]12C(=O)Nc1ccc(C#CC3=CCCCC3)cc12	1.57	1.22	0.683	0.9	1.21	1.02	-1.55	1.12	0.971	-1.48 (inactive)
CCCCCCc1nc(CCCc2cc3c(c(CCCCCC)n2)[Si](C(C)C)(C(C)C)OC3)cc2c1[Si](C(C)C)(C(C)C)OC2	-0.658	-1.19	-0.0475	-1.14	0.597	-0.13	0.531	0.0479	-0.973	0.651 (inactive)
CN1C(=O)C2C(C1=O)C1C=C(CCCO)C2C(c2cccs2)N1C (stereo not given)	0.121	-0.612	-0.0834	-0.234	0.143	0.0096	1.15	-0.76	-0.1	-0.39 (inactive)
CCC(CC)C(O)C1C=CC2C(=O)N(c3ccccc3)C(=O)C2N1Nc1ccc(C#N)cc1 (stereo not given)	1.74	1.27	0.813	0.991	0.816	-0.177	-0.111	0.0695	1.21	-0.27 (inactive)
[N-]=[N+]=Nc1ccccc1C[C@]1(C(=O)NCCN2CCOCC2)N=C(c2ccc(OCCCO)cc2)O[C@H]1c1ccccc1	1.34	1.27	0.903	0.952	1.29	0.877	0.273	-0.246	0.309	-0.683 (inactive)
C=CCNC(=O)[C@@H]1[C@H]2C(=O)O[C@H](c3ccccc3)[C@H](c3ccccc3)N2[C@H](c2ccc(O)cc2)[C@@]12C(=O)N(C(=O)OCCOC)c1ccccc12	1.92	1.21	0.419	0.945	0.714	-0.145	-0.595	0.522	0.795	-0.355 (inactive)
O=C1C2C=CC(C(O)c3cccs3)N(Nc3ccccc3F)C2C(=O)N1c1ccccc1 (stereo not given)	1.29	1.09	0.961	0.916	0.414	-0.282	-0.265	-0.0918	0.127	1.71 (inactive)
C=C(CCCC)C(=O)CC[C@H](OC(=O)c1cccnc1)c1cccc(OCCO)c1	0.637	-0.395	-0.262	-0.847	0.254	0.275	1.28	0.563	-0.288	-1.2 (inactive)
O=C(O)[C@@]1(Cc2ccccc2)N=C(c2ccc(OCCCO)cc2)O[C@H]1c1ccccc1	1.31	-0.112	-0.233	0.967	0.572	-0.686	0.593	0.194	0.915	1.16 (inactive)
CCCCCCCCCCC(O)C1C=CC2C(=O)N(Cc3ccccc3)C(=O)C2N1n1cnnc1 (stereo not given)	-0.244	0.812	0.656	0.532	-0.238	-0.982	-1.27	0.486	0.493	0.892 (inactive)
CC(C)C(O)C1C=CC2C(=O)N(c3ccccc3)C(=O)C2N1Nc1ccc(C#N)cc1 (stereo not given)	1.68	1.14	0.0162	1.01	0.97	0.598	0.192	-0.265	1.12	-0.555 (inactive)
COC(=O)c1ccc(C(O)C2C=CC3C(=O)N(C)C(=O)C3N2NC(=O)OC(C)(C)C)o1 (stereo not given)	0.882	1.06	0.329	0.63	0.419	0.624	-0.414	0.0239	0.436	-0.965 (inactive)
O=C1O[C@@H](c2ccccc2)[C@@H](c2ccccc2)N2[C@@H](c3ccc(O)cc3)[C@]3(C(=O)Nc4ccc(C#CC5=CCCCC5)cc43)[C@@H](C(=O)O)[C@H]12	3.13	1.11	0.676	0.734	0.473	0.146	-0.29	0.195	1.35	-3.5 (inactive)
COC(=O)[C@@]1(Cc2ccc(OC)cc2)[C@H]2c3cc(C(=O)N4CCCC4)n(CCc4c[nH]c5cc(F)ccc45)c3C[C@H]2CN1C(=O)c1ccccc1	1.46	1.25	0.861	0.994	1.23	0.303	0.509	0.0312	1.18	0.378 (inactive)
COC(=O)[C@@]1(Cc2ccc(OC)cc2)[C@H]2c3cc(C(=O)N4CCCC4)n(Cc4ccccn4)c3C[C@H]2CN1C(=O)c1ccccc1	2.3	1.26	0.464	0.8	0.169	-0.332	1.37	-0.467	1.2	1.91 (inactive)
CCCC[C@H]1OB(O)C[C@H]2C1=C(C)C[C@H]1C(=O)N(Cc3ccccc3)C(=O)[C@H]12	0.201	0.366	0.553	0.311	0.797	1.26	0.625	0.63	-0.144	-1.15 (inactive)
CC(C)c1ccc(NN2C(C(O)c3cccc(O)c3)C=CC3C(=O)N(c4ccccc4)C(=O)C32)cc1 (stereo not given)	1.16	1.25	0.781	0.992	1.35	-0.179	0.116	0.61	0.754	-0.824 (inactive)
COC(=O)[C@@]1(Cc2ccc(OC)cc2)[C@H]2c3cc(C(=O)N(C)C)n(Cc4c(OC)[nH]cc(C)c4=O)c3C[C@H]2CN1C(=O)c1ccccc1	-0.13	0.66	0.66	0.324	0.326	-0.123	0.539	-0.144	0.59	0.151 (inactive)
[N-]=[N+]=NCc1ccccc1C[C@]1(C(=O)NCCN2CCOCC2)N=C(c2ccc(OCCCO)cc2)O[C@H]1c1ccccc1N=[N+]=[N-]	0.853	1.25	0.669	0.989	0.714	0.0056	1.29	-0.209	0.976	-7.78 (inactive)
COC(=O)C(CC#Cc1ccc2c(c1)[C@]1(C(=O)N2)[C@H](c2ccc(OCCO)cc2)N2[C@H](c3ccccc3)[C@H](c3ccccc3)OC(=O)[C@H]2[C@@H]1C(=O)NC[C@H](O)c1ccccc1)C(=O)OC	1.06	1.23	0.751	0.849	0.966	0.387	-0.816	0.346	1.16	-1.67 (inactive)
